Consider 36 compounds from PubChem BioAssay (NCATS).

Records with an inconclusive call do not appear. Active and inactive are the calls of the source. Calls follow the shape of the dose curve; as a rule, active = well fitted inhibition curve with a large enough effect; inconclusive = small, poorly fitted or top-dose-only effect; inactive = flat fitted curve, though single readings scatter.

The first experiment in a line: qHTS profiling for inhibitors of Plasmodium falciparum proliferation (AID 504749).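 Also: 0% = DMSO vehicle and full inhibition = artemisinin control; nearly all actives have a fitted effect of over 60% in size.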 Particulars: P. falciparum in erythrocytes, SYBR Green DNA, 72 h; at 28.7 µM (top of the series); parasite line A. The method in brief: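 SYBR Green fluorescence (ex 485 nm, em 535 nm) reports parasite DNA after 72 h compound exposure of infected red cells at 0.3% parasitemia, 2.5% hematocrit; signal normalized to 0.29 uM artemisinin and vehicle wells.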
Background: qHTS replaces the single test concentration by a dilution series.
Turning to `COc1ccc(C(=O)c2ccc(C)cc2)c(O)c1`, the activity, negative = inhibition is 16.1% (inactive).
Same read-out and setting: the same measure for `Cc1c(Cl)cccc1Nc1ncccc1C(=O)O`: 15.4% (inactive).
Same read-out and setting: the same measure for `c1ccc2c(c1)OCC(CN1CCCCC1)O2` (configuration not stated): 4.84% (inactive); for `CC(C)NCC(O)COc1ccccc1-n1cccc1` (configuration not stated): 18.2% (inactive); for `CN1c2c(nc(N)[nH]c2=O)NCC1CNc1ccc(C(=O)NC(CCC(=O)O)C(=O)O)cc1` (configuration not stated): 2.92% (inactive).
The same measure, in the same setting: with `O=C(O)COc1ccc(CCNS(=O)(=O)c2ccccc2)s1` the figure was 12.4% (inactive); with `CC(=O)Nc1ccc(OC(C)=O)cc1`, 10.5% (inactive).
Turning to `NCCN`, the activity, negative = inhibition was 5.04% (inactive).
On the same count and under the same terms, the same measure for `O=C(NCCNCC(O)COc1ccc(O)cc1)N1CCOCC1` (configuration not stated): 8.13% (inactive); for `NC(=O)[C@@H]1CCCN1C(=O)[C@H](Cc1cnc[nH]1)NC(=O)[C@@H]1CCC(=O)N1`: 0.117% (inactive).
Same read-out and setting: the same measure for `CN(C)CCCSc1ccccc1NC(=O)/C=C/c1ccccc1`: 13.3% (inactive); for `CO/N=C(/C(=O)N[C@@H]1C(=O)N2C(C(=O)O)=C(COC(N)=O)CS[C@H]12)c1ccco1`: 6.01% (inactive).
As to `Cc1ncc[nH]1`, the activity, negative = inhibition was 1.23% (inactive).
With `O=C(NNCNNC(=O)c1ccncc1)c1ccncc1`, the activity, negative = inhibition is 1.43% (inactive).
Still for that read-out and setting: the same measure for `O=C(O)CC/C=C\CC[C@@H]1[C@@H](N2CCCCC2)[C@@H](O)C[C@@H]1OCc1ccc(-c2ccccc2)cc1`: 6.82% (inactive).
As for `Cc1cc(C)c(NC(=O)C[C@H](CC(=O)O)c2cccc3ccccc23)c(C(=O)N2CCC3(CCCC3)CC2)c1`, the activity, negative = inhibition is 4.74% (inactive).
On the same count and under the same terms, with `O=C1c2ccccc2C(=O)C1c1ccc(F)cc1` the figure was -6.63% (inactive).
On the same count and under the same terms, the same measure for `CC1CCC(NC(=O)N(CCCl)N=O)CC1` (configuration not stated): 9.36% (inactive); for `CC(C)c1ncc([N+](=O)[O-])n1C`: 8.33% (inactive); for `CN(Cc1ccccc1)Cc1ccccc1`: 9.08% (inactive).
Still for that read-out and setting: the same measure for `CC(CNC(=O)c1cccnc1)NC(=O)c1cccnc1` (configuration not stated): 8.56% (inactive); for `O=[n+]1ccn([O-])c2ccccc21`: 14.9% (inactive).
In the case of `O=P(O)(O)OC[C@H](O)CO`, the activity, negative = inhibition was -1.1% (inactive).
On the same count and under the same terms, with `OC[C@H]1O[C@@H]2O[C@H]3[C@H](O)[C@@H](O)[C@@H](O[C@H]4[C@H](O)[C@@H](O)[C@@H](O[C@H]5[C@H](O)[C@@H](O)[C@@H](O[C@H]6[C@H](O)[C@@H](O)[C@@H](O[C@H]7[C@H](O)[C@@H](O)[C@@H](O[C@H]1[C@H](O)[C@H]2O)O[C@@H]7CO)O[C@@H]6CO)O[C@@H]5CO)O[C@@H]4CO)O[C@@H]3CO` the figure was 6.28% (inactive); with `CC(C)OC(=O)Nc1ccc2nc(-c3cscn3)[nH]c2c1`, 1.15% (inactive).
Take `S=C=Nc1ccc(N=C=S)cc1`: the activity, negative = inhibition was 10.9% (inactive).
Same read-out and setting: the same measure for `CCc1ncnc2cc(OC)c(OC)cc12`: -5.32% (inactive); for `COC(=O)C(CN)c1c[nH]c2ccc(OC)cc12` (configuration not stated): -3.75% (inactive).
On the same count and under the same terms, with `NC(=O)Oc1ccc(Cc2ccccc2)cc1` the figure was 0.685% (inactive).
Same read-out and setting: with `CC1(C)S[C@@H]2[C@H](NC(=O)C3(N)CCCCC3)C(=O)N2[C@H]1C(=O)O` the figure was 1.02% (inactive); with `O[C@@H]([C@H](O)[C@H](O)CBr)[C@H](O)CBr`, -11.7% (inactive); with `CC12CCC(C[N+](C)(CCC[N+](C)(C)C)C1)C2(C)C` (configuration not stated), 7.03% (inactive).
As to `NCC(O)CC(=O)O` (configuration not stated), the activity, negative = inhibition was 13% (inactive).
Still for that read-out and setting: the same measure for `CCCOC(=O)c1ccccc1O`: 3.1% (inactive); for `O=C(CCCN1CCN2CCCC2C1)c1ccc(F)cc1` (configuration not stated): 12% (inactive).
Same read-out and setting: with `OCC(O)CO` the figure was 7.74% (inactive).

The same experiment, now with this note: P. falciparum in erythrocytes, SYBR Green DNA, 72 h; at 28.7 µM (top of the series); parasite line B.
Turning to `COc1ccc(C(=O)c2ccc(C)cc2)c(O)c1`, the activity, negative = inhibition was 14.8% (inactive).
`Cc1c(Cl)cccc1Nc1ncccc1C(=O)O`: the activity, negative = inhibition was 7.39% (inactive).
Same read-out and setting: the same measure for `c1ccc2c(c1)OCC(CN1CCCCC1)O2` (configuration not stated): 0.843% (inactive); for `CC(C)NCC(O)COc1ccccc1-n1cccc1` (configuration not stated): -1.41% (inactive); for `CN1c2c(nc(N)[nH]c2=O)NCC1CNc1ccc(C(=O)NC(CCC(=O)O)C(=O)O)cc1` (configuration not stated): -8.81% (inactive).
Same read-out and setting: the same measure for `O=C(O)COc1ccc(CCNS(=O)(=O)c2ccccc2)s1`: -10.1% (inactive); for `CC(=O)Nc1ccc(OC(C)=O)cc1`: 11.7% (inactive); for `NCCN`: 2.26% (inactive).
On the same count and under the same terms, with `O=C(NCCNCC(O)COc1ccc(O)cc1)N1CCOCC1` (configuration not stated) the figure was 8.21% (inactive).
Take `NC(=O)[C@@H]1CCCN1C(=O)[C@H](Cc1cnc[nH]1)NC(=O)[C@@H]1CCC(=O)N1`: the activity, negative = inhibition was 4.94% (inactive).
The same measure, in the same setting: with `CN(C)CCCSc1ccccc1NC(=O)/C=C/c1ccccc1` the figure was 3.42% (inactive).
On the same count and under the same terms, the same measure for `CO/N=C(/C(=O)N[C@@H]1C(=O)N2C(C(=O)O)=C(COC(N)=O)CS[C@H]12)c1ccco1`: 2.26% (inactive); for `Cc1ncc[nH]1`: 14.4% (inactive).
Still for that read-out and setting: the same measure for `O=C(NNCNNC(=O)c1ccncc1)c1ccncc1`: 9.6% (inactive); for `O=C(O)CC/C=C\CC[C@@H]1[C@@H](N2CCCCC2)[C@@H](O)C[C@@H]1OCc1ccc(-c2ccccc2)cc1`: 1.98% (inactive).
Consider `Cc1cc(C)c(NC(=O)C[C@H](CC(=O)O)c2cccc3ccccc23)c(C(=O)N2CCC3(CCCC3)CC2)c1`, for which the activity, negative = inhibition was -1.81% (inactive).
With `O=C1c2ccccc2C(=O)C1c1ccc(F)cc1`, the activity, negative = inhibition is 2.77% (inactive).
Turning to `CC1CCC(NC(=O)N(CCCl)N=O)CC1` (configuration not stated), the activity, negative = inhibition was 3.89% (inactive).
For the compound `CC(C)c1ncc([N+](=O)[O-])n1C`, the activity, negative = inhibition is 4.53% (inactive).
Take `CN(Cc1ccccc1)Cc1ccccc1`: the activity, negative = inhibition is -0.726% (inactive).
Same read-out and setting: with `CC(CNC(=O)c1cccnc1)NC(=O)c1cccnc1` (configuration not stated) the figure was 11.1% (inactive).
The same measure, in the same setting: the same measure for `O=[n+]1ccn([O-])c2ccccc21`: 3.55% (inactive); for `O=P(O)(O)OC[C@H](O)CO`: 9.77% (inactive).
On the same count and under the same terms, with `OC[C@H]1O[C@@H]2O[C@H]3[C@H](O)[C@@H](O)[C@@H](O[C@H]4[C@H](O)[C@@H](O)[C@@H](O[C@H]5[C@H](O)[C@@H](O)[C@@H](O[C@H]6[C@H](O)[C@@H](O)[C@@H](O[C@H]7[C@H](O)[C@@H](O)[C@@H](O[C@H]1[C@H](O)[C@H]2O)O[C@@H]7CO)O[C@@H]6CO)O[C@@H]5CO)O[C@@H]4CO)O[C@@H]3CO` the figure was 7.95% (inactive); with `CC(C)OC(=O)Nc1ccc2nc(-c3cscn3)[nH]c2c1`, -9.28% (inactive).
For `S=C=Nc1ccc(N=C=S)cc1`, the activity, negative = inhibition was 0.756% (inactive).
Still for that read-out and setting: with `CCc1ncnc2cc(OC)c(OC)cc12` the figure was 10.1% (inactive); with `COC(=O)C(CN)c1c[nH]c2ccc(OC)cc12` (configuration not stated), -2.84% (inactive).
On the same count and under the same terms, the same measure for `NC(=O)Oc1ccc(Cc2ccccc2)cc1`: 4.41% (inactive).
On the same count and under the same terms, the same measure for `CC1(C)S[C@@H]2[C@H](NC(=O)C3(N)CCCCC3)C(=O)N2[C@H]1C(=O)O`: 10.4% (inactive); for `O[C@@H]([C@H](O)[C@H](O)CBr)[C@H](O)CBr`: 1.51% (inactive).
On to `CC12CCC(C[N+](C)(CCC[N+](C)(C)C)C1)C2(C)C` (configuration not stated), for which the activity, negative = inhibition was 18.6% (inactive).
On the same count and under the same terms, with `NCC(O)CC(=O)O` (configuration not stated) the figure was 3.91% (inactive); with `CCCOC(=O)c1ccccc1O`, 6.22% (inactive).
Still for that read-out and setting: with `O=C(CCCN1CCN2CCCC2C1)c1ccc(F)cc1` (configuration not stated) the figure was 7.07% (inactive).
The same measure, in the same setting: the same measure for `OCC(O)CO`: 7.55% (inactive).
